# Several values for one entry are separate records, joined by “and”; a condition that tells them apart may be missing. Equal values may be shown once. Activity calls are given as the source filed them.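 The calls were made as follows, unless noted: active = thallium flux through the channel raised or lowered by more than 3 SD from vehicle-only wells, actives on both sides; inactive = the rest.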
# Columns and labels:
# [1] = liver-stage malaria parasite growth inhibition, primary screen, cell-based, HepG2, luciferase luminescence, HepG2 viability (AID 624349; in the data active = parasite load remaining mostly below about 12%, no sharp cut-off; inactive = mostly above about 10%;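 also: 100% = mean of DMSO negative control wells on the same plate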); details: P. berghei liver stage in HepG2, luciferase luminescence, concentration not given here; parasite load remaining: stronger effect = lower value; viability: measured here: HepG2 viability without parasites
# [2] = Cy5 fluorescence interference with SSB-bound oligo, artefact control for HCV NS3 helicase inhibitor project, biochemical, NIH Clinical Collection, E. coli SSB (AID 743268; call rule not given here)
# [3] = system: Hepatitis C virus NS3 helicase; assay: HCV NS3 helicase inhibitors, primary screen, biochemical, fluorescence polarization, NIH Clinical Collection (AID 743270; call rule not given here); details: NS3 helicase binding to Cy5-dT15 DNA, stronger effect = higher value, concentration not given here
# [4] = molecular target: Single-stranded DNA-binding protein (Escherichia coli (strain K12)) (UniProt P0AGE0); assay: E. coli SSB displacement from DNA, counter-screen for HCV NS3 helicase inhibitor project, biochemical, fluorescence polarization, NIH Clinical Collection (AID 743271; in the data active = inhibition above about 28%); details: stronger effect = higher value, concentration not given here
# [5] = fluorescence interference in NS3h assay format, artefact control for HCV NS3 helicase inhibitor project, biochemical, NIH Clinical Collection (AID 743272; call rule not given here;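 also: HCV NS3 helicase with a Cy5 labelled single stranded DNA probe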); details: fluorescence interference counterscreen, stronger effect = lower value
# [6] = modulation of C. elegans fzo-1 (AID 1259413; call rule not given here;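 also: fzo-1 mutant C. elegans worms in liquid wells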); details: C. elegans fzo-1 modulator screen, mean read-out; stronger effect = higher value
# [7] = sensitizers of A549 cells to miR-34 induction, primary screen, imaging, A549 dox-inducible miR-34, nuclei and caspase counts (AID 1347080;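 active = compounds whose cell count with miR-34 switched on is under 0.7 times the count with it off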); details: A549 miR-34 inducible, Hoechst nuclei count, 48 h
# [8] = survival rescue of mitochondrial mutant cells in low glucose, primary screen, MELAS cybrids, Rieske KO mouse fibroblasts, CellTiter-Glo (AID 1508586;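 active = mean z-score across replicates of 1.96 or higher in either the MELAS or the Rieske mutant cell line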;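 also: z relative to plate mean and SD of compound and empty wells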)
# [9] = viability rescue of complex I mutant cybrids, primary screen, cell-based, galactose medium, ATP luminescence (AID 1645843;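 active = z-score of at least 1.8 in each of two replicates, scored against plate mean and spread of sample wells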;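 also: positive z means more ATP and so rescue of galactose-driven cybrid death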); details: complex I mutant cybrid cells, 72 h, stronger effect = higher value
# F380Y = assay: modulators of BK channel variants, profiling panel, selectivity assay, cell-based, U2OS BacMam, thallium flux, beta subunits (AID 1259406); details: at 30 µM;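 also: initial slope of Thallos dye fluorescence rise after thallium is added; log ratio against the mean of 0.3% DMSO vehicle wells on the same plate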
# F380Y/beta1 = assay: as above; details: at 30 µM
# F380Y/beta2Delta = assay: as above; details: at 30 µM
# F380Y/beta4 = assay: as above; details: at 30 µM
# [10] = molecular target: Calcium-activated potassium channel subunit alpha-1 (Homo sapiens) + Leucine-rich repeat-containing protein 26 (Homo sapiens) (UniProt Q12791+Q2I0M4); assay: as above; details: F380Y/Slo1WT/gamma1, at 30 µM
# R275C = assay: as above; details: at 30 µM
# R275C/beta1 = assay: as above; details: at 30 µM
# R275C/beta2Delta = assay: as above; details: at 30 µM
# R275C/beta4 = assay: as above; details: at 30 µM
# R275C/Slo1WT/beta2 = assay: as above; details: at 30 µM
# [11] = stronger effect = lower value, cell number ratio, induced over uninduced
# [12] = measured here: relative caspase fold change +Dox/-Dox
# [13] = measured here: total cells with miR-34 induction, stronger effect = lower value
# [14] = measured here: total cells without miR-34 induction
# [15] = MELAS cybrid survival, CellTiter-Glo 48 h, stronger effect = higher value
# [16] = Rieske KO mouse fibroblast survival, CellTiter-Glo 72 h
# Chain of Calcium-activated potassium channel subunit alpha-1 (Homo sapiens) + Leucine-rich repeat-containing protein 26 (Homo sapiens) (Q2I0M4 whole entry, looked up, one chain of several): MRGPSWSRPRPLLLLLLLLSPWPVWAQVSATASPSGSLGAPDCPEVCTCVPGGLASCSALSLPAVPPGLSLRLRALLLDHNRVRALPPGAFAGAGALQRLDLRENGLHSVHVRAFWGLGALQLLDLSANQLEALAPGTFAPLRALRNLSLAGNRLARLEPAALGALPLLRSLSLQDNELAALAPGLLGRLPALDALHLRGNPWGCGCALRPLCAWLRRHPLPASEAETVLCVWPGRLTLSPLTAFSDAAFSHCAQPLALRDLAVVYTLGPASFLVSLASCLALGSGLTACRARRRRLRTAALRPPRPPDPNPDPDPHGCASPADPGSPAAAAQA
structure (smiles),measurement,setting,value
CCC(C)n1ncn(-c2ccc(N3CCN(c4ccc(OCC5COC(Cn6cncn6)(c6ccc(Cl)cc6Cl)O5)cc4)CC3)cc2)c1=O (stereo not given),parasite load remaining,[1],26.8% (inactive) and 13.6% (inactive)
same,viability,[1],59.8% and 65%
same,fluorescence ratio,[2],0.99 (inactive)
same,inhibition,[3],2.77% (inactive)
same,inhibition,[4],-1.64% (inactive)
same,fluorescence ratio,[5],1 (inactive)
same,mean signal,[6],270 (inactive)
same,fold change,[7]; [11],0.793 (inactive) and 0.866 (inactive)
same,fold change,[7]; [12],1.39 and 1.62
same,cell count,[7]; [13],5650 and 9680
same,cell count,[7]; [14],7130 and 11200
same,z-score,[8]; [15],-0.416 (inactive) and -0.441 (inactive)
same,z-score,[8]; [16],0.947 and 1.02
same,z-score,[9],-1.48 (inactive) and 0.09 (inactive)
same,log fold change Tl+ flux,F380Y,0.0299 (inactive)
same,log fold change Tl+ flux,F380Y/beta1,0.0346 (inactive)
same,log fold change Tl+ flux,F380Y/beta2Delta,-0.00576 (inactive)
same,log fold change Tl+ flux,F380Y/beta4,0.0111 (inactive)
same,log fold change Tl+ flux,[10],0.0139 (inactive)
same,log fold change Tl+ flux,R275C,-0.015 (inactive)
same,log fold change Tl+ flux,R275C/beta1,0.0149 (inactive)
same,log fold change Tl+ flux,R275C/beta2Delta,0.0172 (inactive)
same,log fold change Tl+ flux,R275C/beta4,-0.00424 (inactive)
same,log fold change Tl+ flux,R275C/Slo1WT/beta2,0.0617 (inactive)
CC1CC2C3CCC4=CC(=O)C=CC4(C)C3(F)C(O)CC2(C)C1(O)C(=O)CO (stereo not given),parasite load remaining,[1],69.5% (inactive)
same,viability,[1],108%
same,fluorescence ratio,[2],0.1 (active)
same,inhibition,[3],-0.45% (inactive)
same,inhibition,[4],1.81% (inactive)
same,fluorescence ratio,[5],1.04 (inactive)
same,mean signal,[6],266 (inactive)
same,fold change,[7]; [11],0.928 (inactive)
same,fold change,[7]; [12],0.945
same,cell count,[7]; [13],8000
same,cell count,[7]; [14],8620
same,z-score,[9],1.66 (inactive)
same,log fold change Tl+ flux,F380Y,-0.000812 (inactive)
same,log fold change Tl+ flux,F380Y/beta1,0.043 (inactive)
same,log fold change Tl+ flux,F380Y/beta2Delta,0.0297 (inactive)
same,log fold change Tl+ flux,F380Y/beta4,-0.00203 (inactive)
same,log fold change Tl+ flux,[10],0.021 (inactive)
same,log fold change Tl+ flux,R275C,0.00154 (inactive)
same,log fold change Tl+ flux,R275C/beta1,0.0289 (inactive)
same,log fold change Tl+ flux,R275C/beta2Delta,-0.0295 (inactive)
same,log fold change Tl+ flux,R275C/beta4,0.0089 (inactive)
same,log fold change Tl+ flux,R275C/Slo1WT/beta2,-0.0137 (inactive)
CN1[C@@H]2CC[C@H]1CC(OC(=O)C(CO)c1ccccc1)C2 (stereo not given in full),parasite load remaining,[1],41.5% (inactive) and 46.2% (inactive)
same,viability,[1],87.1% and 116%
same,mean signal,[6],274 (inactive)
same,fold change,[7]; [11],0.947 (inactive) and 0.887 (inactive) and 0.871 (inactive)
same,fold change,[7]; [12],2.84 and 0.579 and 1.47
same,cell count,[7]; [13],10500 and 7790 and 9390
same,cell count,[7]; [14],11100 and 8790 and 10800
same,z-score,[8]; [15],-0.283 (inactive) and 0.13 (inactive)
same,z-score,[8]; [16],0.502 and 0.307
same,z-score,[9],0.56 (inactive) and 0.265 (inactive)
same,log fold change Tl+ flux,F380Y,0.0269 (inactive)
same,log fold change Tl+ flux,F380Y/beta1,-0.0245 (inactive)
same,log fold change Tl+ flux,F380Y/beta2Delta,0.00535 (inactive)
same,log fold change Tl+ flux,F380Y/beta4,0.0216 (inactive)
same,log fold change Tl+ flux,[10],0.00679 (inactive)
same,log fold change Tl+ flux,R275C,-0.0152 (inactive)
same,log fold change Tl+ flux,R275C/beta1,-0.00104 (inactive)
same,log fold change Tl+ flux,R275C/beta2Delta,0.0208 (inactive)
same,log fold change Tl+ flux,R275C/beta4,-0.00928 (inactive)
same,log fold change Tl+ flux,R275C/Slo1WT/beta2,0.0472 (inactive)
NC(=O)c1ncn(C2OC(CO)C(O)C2O)n1 (stereo not given),parasite load remaining,[1],36.7% (inactive)
same,viability,[1],151%
same,fluorescence ratio,[2],1.01 (inactive)
same,inhibition,[3],1.36% (inactive)
same,inhibition,[4],5.62% (inactive)
same,fluorescence ratio,[5],1.05 (inactive)
same,mean signal,[6],278 (inactive)
same,fold change,[7]; [11],0.987 (inactive) and 0.921 (inactive)
same,fold change,[7]; [12],1.64 and 0.871
same,cell count,[7]; [13],9950 and 8880
same,cell count,[7]; [14],10100 and 9640
same,z-score,[8]; [15],-0.322 (inactive)
same,z-score,[8]; [16],0.486
same,z-score,[9],1.69 (inactive)
same,log fold change Tl+ flux,F380Y,-0.0109 (inactive)
same,log fold change Tl+ flux,F380Y/beta1,-0.00666 (inactive)
same,log fold change Tl+ flux,F380Y/beta2Delta,-0.00987 (inactive)
same,log fold change Tl+ flux,F380Y/beta4,0.00318 (inactive)
same,log fold change Tl+ flux,[10],-0.0406 (inactive)
same,log fold change Tl+ flux,R275C,0.0183 (inactive)
same,log fold change Tl+ flux,R275C/beta1,-0.000638 (inactive)
same,log fold change Tl+ flux,R275C/beta2Delta,-0.0258 (inactive)
same,log fold change Tl+ flux,R275C/beta4,-0.0315 (inactive)
same,log fold change Tl+ flux,R275C/Slo1WT/beta2,0.0198 (inactive)
C[C@H]1[C@@H](OC(=O)CCC(=O)O)O[C@@H]2OC3(C)CC[C@H]4[C@H](C)CC[C@@H]1[C@@]24OO3,parasite load remaining,[1],54.9% (inactive) and 19.6% (inactive)
same,viability,[1],74.2% and 68%
same,fluorescence ratio,[2],1.05 (inactive)
same,inhibition,[3],4.36% (inactive)
same,inhibition,[4],-3.18% (inactive)
same,fluorescence ratio,[5],0.99 (inactive)
same,mean signal,[6],258 (inactive)
same,fold change,[7]; [11],1.04 (inactive)
same,fold change,[7]; [12],0.836
same,cell count,[7]; [13],6160
same,cell count,[7]; [14],5910
same,z-score,[8]; [15],-1.42 (inactive)
same,z-score,[8]; [16],0.615
same,z-score,[9],-2.11 (inactive)
same,log fold change Tl+ flux,F380Y,0.0198 (inactive)
same,log fold change Tl+ flux,F380Y/beta1,0.0472 (inactive)
same,log fold change Tl+ flux,F380Y/beta2Delta,0.00204 (inactive)
same,log fold change Tl+ flux,F380Y/beta4,0.00589 (inactive)
same,log fold change Tl+ flux,[10],-0.0126 (inactive)
same,log fold change Tl+ flux,R275C,0.0183 (inactive)
same,log fold change Tl+ flux,R275C/beta1,0.0209 (inactive)
same,log fold change Tl+ flux,R275C/beta2Delta,0.00454 (inactive)
same,log fold change Tl+ flux,R275C/beta4,-0.0146 (inactive)
same,log fold change Tl+ flux,R275C/Slo1WT/beta2,0.000694 (inactive)
CCCCc1nc(Cl)c(CO)n1Cc1ccc(-c2ccccc2-c2nnn[nH]2)cc1,parasite load remaining,[1],81.8% (inactive) and 40.5% (inactive)
same,viability,[1],76.8% and 103%
same,fluorescence ratio,[2],1.01 (inactive)
same,inhibition,[3],-1.19% (inactive)
same,inhibition,[4],2.21% (inactive)
same,fluorescence ratio,[5],0.93 (inactive)
same,mean signal,[6],250 (inactive)
same,fold change,[7]; [11],0.917 (inactive) and 0.788 (inactive)
same,fold change,[7]; [12],2.6 and 1.84
same,cell count,[7]; [13],9420 and 8200
same,cell count,[7]; [14],10300 and 10400
same,z-score,[8]; [15],-0.447 (inactive)
same,z-score,[8]; [16],-1.13
same,z-score,[9],0.965 (inactive) and 0.025 (inactive)
same,log fold change Tl+ flux,F380Y,-0.0174 (inactive)
same,log fold change Tl+ flux,F380Y/beta1,0.0224 (inactive)
same,log fold change Tl+ flux,F380Y/beta2Delta,-0.000818 (inactive)
same,log fold change Tl+ flux,F380Y/beta4,0.0154 (inactive)
same,log fold change Tl+ flux,[10],0.0245 (inactive)
same,log fold change Tl+ flux,R275C,-0.0209 (inactive)
same,log fold change Tl+ flux,R275C/beta1,0.00988 (inactive)
same,log fold change Tl+ flux,R275C/beta2Delta,0.0215 (inactive)
same,log fold change Tl+ flux,R275C/beta4,0.039 (inactive)
same,log fold change Tl+ flux,R275C/Slo1WT/beta2,-0.0136 (inactive)
CN(C)C1C(=O)C(C(N)=O)=C(O)C2(O)C(=O)C3=C(O)c4c(O)ccc(Cl)c4C(O)C3CC12 (stereo not given),parasite load remaining,[1],84.6% (inactive)
same,viability,[1],103%
same,fluorescence ratio,[2],1.05 (inactive)
same,inhibition,[3],-11.4% (inactive)
same,inhibition,[4],-1.24% (inactive)
same,fluorescence ratio,[5],0.84 (inactive)
same,mean signal,[6],261 (inactive)
same,fold change,[7]; [11],0.964 (inactive)
same,fold change,[7]; [12],1.22
same,cell count,[7]; [13],5440
same,cell count,[7]; [14],5650
same,z-score,[9],-1.45 (inactive)
same,log fold change Tl+ flux,F380Y,-0.0288 (inactive)
same,log fold change Tl+ flux,F380Y/beta1,-0.00371 (inactive)
same,log fold change Tl+ flux,F380Y/beta2Delta,-0.0136 (inactive)
same,log fold change Tl+ flux,F380Y/beta4,0.00837 (inactive)
same,log fold change Tl+ flux,[10],0.0307 (inactive)
same,log fold change Tl+ flux,R275C,-0.0571 (inactive)
same,log fold change Tl+ flux,R275C/beta1,-0.0108 (inactive)
same,log fold change Tl+ flux,R275C/beta2Delta,-0.203 (active)
same,log fold change Tl+ flux,R275C/beta4,-0.101 (inactive)
same,log fold change Tl+ flux,R275C/Slo1WT/beta2,-0.0217 (inactive)

# — PubChem BioAssay
